# In ChEMBL document CHEMBL3988442, “University of Dundee, Small-Polar-MMV Screening Library” (2021):
# Hit rate of the full screen: of about 66,000 compounds, about 960 (1.5%) showed an effect of 50% or more. The entries come from a sample that favours strong results as a whole.
# Tested on: Trypanosoma brucei
# Assay: Trypanosoma brucei 72 hour study
# Assay type: functional, organism-based
# Set-up: scale not given: in the data most compounds retested in dose-response had high values
compound,measurement,setting,value
O=C(Nc1ccccn1)C1CC(=O)N(Cc2ccccn2)C1 (configuration not stated),Percent Effect,"30 µM, 30.03 µM",-8.332%
Cc1ccc(Cl)cc1NC(=O)C1CC(=O)N(Cc2ccccn2)C1 (configuration not stated),Percent Effect,"30 µM, 30.03 µM",8.87%
COc1ncccc1NC(=O)C1CC(=O)N(Cc2ccccn2)C1 (configuration not stated),Percent Effect,"30 µM, 30.03 µM",55.04%
CC(C)(C)NC(=O)CCOc1cccc(F)c1,Percent Effect,10 µM,-74.47%
COc1ccccc1CN1CC[C@]2(C[C@@H](OC)CO2)C1.O=C(O)C(F)(F)F,Percent Effect,"30 µM, 30.03 µM",-26.27%
Cc1nn(C)c2c(NCCCn3cccn3)nc(C(C)C)nc12,Percent Effect,"30.3 µM, […]",-9.582%
COc1cc(C(=O)NCCCc2ccccc2)on1,Percent Effect,"30.3 µM, […]",10.61%
COc1cc(C(=O)NCCc2ccccc2OC)on1,Percent Effect,"30.3 µM, […]",101.4%
COc1cc(C(=O)NCCc2ccc(OC)c(OC)c2)on1,Percent Effect,"30.3 µM, […]",8.881%
Cc1occc1C(=O)N1CCC2(CCN(Cc3ccccn3)C2=O)C1.O=C(O)C(F)(F)F (configuration not stated),Percent Effect,"30 µM, 30.03 µM",-18.48%
Cc1cc(C)nc(N2CCN(Cc3nccn3C)CC2)n1.O=CO,Percent Effect,"30.3 µM, […]",-2.711%
Cc1noc(C)c1CN1C[C@@H](OCc2ccccn2)[C@H]2OCCC[C@H]21.O=C(O)C(F)(F)F.O=C(O)C(F)(F)F,Percent Effect,"30 µM, 30.03 µM",-32.5%
O=C(O)C(F)(F)F.O=c1ccc2c([nH]1)CCC(NCc1ccc3c(c1)OCO3)C2 (configuration not stated),Percent Effect,"30.3 µM, […]",-24.67%
CC(C)CCN1C2(CCN(C(=O)CN(C)C)C2)c2ccccc2S1(=O)=O.O=C(O)C(F)(F)F (configuration not stated),Percent Effect,"30.3 µM, […]",-2.24%
COc1ccc2c(c1)OC1(CCN(Cc3ccccc3C)CC1)CC2=O,Percent Effect,"30.3 µM, […]",99.25%
same,Percent Effect,"10 mM, 10 mM as filed; unlikely as a test dose",-45.93%
COc1ccc2c(c1)OC1(CCN(Cc3ccc(C)cc3)CC1)CC2=O,Percent Effect,"30.3 µM, […]",-15.07%
same,Percent Effect,"10 mM, 10 mM as filed; unlikely as a test dose",-53.52%
COc1ccc2c(c1)OC1(CCN(Cc3cccc(C)c3)CC1)CC2=O,Percent Effect,"30.3 µM, […]",-0.9536%
same,Percent Effect,"10 mM, 10 mM as filed; unlikely as a test dose",-48.74%
COc1ccc(C2Nc3ccccc3C3=NCCCN32)cc1OC (configuration not stated),Percent Effect,"30 µM, 30.03 µM",-8.154%
Cc1ccccc1C(=O)N1CCOCC1CN(C)C.O=CO (configuration not stated),Percent Effect,"30.3 µM, […]",13.8%
Cc1noc([C@@H]2CC[C@@H]3[C@@H](CCN3c3nnc(C)s3)O2)n1.O=C(O)C(F)(F)F,Percent Effect,"30.3 µM, […]",-92.4%
c1ccc(-c2nc3c(c(NCc4nnc5n4CCC5)n2)CCNC3)cc1,Percent Effect,"30.3 µM, […]",7.408%
CC1(C(=O)N2CCOCC2)CNCCO1.Cl (configuration not stated),Percent Effect,"30.3 µM, […]",-3.709%
O=C(c1csc2nc(-c3ccc(Cl)cc3)cn12)N1CCCC(CO)C1 (configuration not stated),Percent Effect,"30 µM, 30.03 µM",-27.9%
Cc1cccc(CNC(=O)CNc2cc(CO)ccc2Cl)c1,Percent Effect,"30 µM, 30.03 µM",50.69%
Cn1cc(CN2CCOC3(CCCN(c4cccc(F)c4)C3)C2)cn1.O=C(O)C(F)(F)F.O=C(O)C(F)(F)F (configuration not stated),Percent Effect,"30.3 µM, […]",-12.05%
Cc1csc2c(N3CCNC(C(=O)NCc4cccnc4)C3)ncnc12 (configuration not stated),Percent Effect,"30 µM, 30.03 µM",-5.987%
CNCc1ccc([C@@H]2CN(C)C[C@H]2C(N)=O)cc1.Cl,Percent Effect,"30.3 µM, […]",-7.095%
Fc1ccc(CNCc2nnc3n2CC(C(F)(F)F)CC3)cc1 (configuration not stated),Percent Effect,"30 µM, 30.03 µM",-35.58%
COc1ccc(-n2ccnc2-c2ccc(C(=O)O)s2)cc1CO,Percent Effect,"30 µM, 30.03 µM",-62.12%
CC(C)CCN(C)Cc1nc2c(cnn2C)c(=O)[nH]1,Percent Effect,"30.3 µM, […]",0.4486%
Cc1cc(N(C)C)cc(C2CCN(S(=O)(=O)c3cccnc3)C2)n1 (configuration not stated),Percent Effect,"30.3 µM, […]",-0.05808%
COc1ccc(C)cc1S(=O)(=O)NCC(c1cccn1C)N(C)C (configuration not stated),Percent Effect,"30 µM, 30.03 µM",-85.17%
Cc1nn(C)c(C)c1CC(=O)N1CCCN(c2cccnn2)CC1,Percent Effect,"30.3 µM, […]",-5.706%
Cc1cc(C)c(CNC(=O)NCc2ccc(F)cc2)c(=O)[nH]1,Percent Effect,"30.3 µM, […]",-10.32%
O=C(Cn1ccc2ccccc21)Nc1cc(N2CCOCC2)ncn1,Percent Effect,"30.3 µM, […]",-10.05%
CC(C)Nc1ccnc(N2Cc3cnc(C(C)(C)C)nc3C2)n1,Percent Effect,"30 µM, 30.03 µM",-43.35%
Cc1cc(-n2cccn2)ccc1CN1CCOCC(CN(C)C)C1 (configuration not stated),Percent Effect,"30.3 µM, […]",-10.31%
CCCC(=O)N(CCN1CCOCC1)c1nc2c(OC)ccc(C)c2s1.Cl,Percent Effect,"30.3 µM, […]",13.57%
CCn1nnc2c1C(COCCN(C)C)CN(Cc1ccc(C)s1)C2.O=C(O)C(F)(F)F.O=C(O)C(F)(F)F (configuration not stated),Percent Effect,"30.3 µM, […]",-26.69%
Cc1csc2c(N3CCNC(C(=O)N4CCCC4)C3)ncnc12 (configuration not stated),Percent Effect,"30 µM, 30.03 µM",24.45%
CN(CCn1cnnc1)S(=O)(=O)c1ccc(C(F)(F)F)nc1,Percent Effect,"30 µM, 30.03 µM",-27.18%
Cc1noc([C@]23COC[C@H]2CN(C(=O)CN(C)C)C3)n1.O=C(O)C(F)(F)F,Percent Effect,"30.3 µM, […]",106.1%
COCCNC(=O)N1CCCC1COc1ccccc1 (configuration not stated),Percent Effect,"30.3 µM, […]",-9.999%
Br.Cc1ccc(N(CC(=O)c2ccc(Br)cc2)C2=NCCCCC2)cc1,Percent Effect,"30 µM, 30.03 µM",102.1%
CN(C)S(=O)(=O)c1ccc(-c2nc(C#N)c(NC3CC3)o2)o1,Percent Effect,"30 µM, 30.03 µM",-26.91%
C1CCC(CNC2CCCN(Cc3noc(C4CC4)n3)C2)CC1 (configuration not stated),Percent Effect,"30.3 µM, […]",78.83%
COc1cccc(CN2C[C@H]3CCNCC[C@H]3S2(=O)=O)c1,Percent Effect,"30.3 µM, […]",-73.82%
O=C(O)C(F)(F)F.O=C(c1cccc(Cl)c1)N1CCCn2c(CN3CCCCC3)nnc2C1,Percent Effect,"30 µM, 30.03 µM",5.337%
CC(C)CNC(=O)[C@H]1CCS(=O)(=O)[C@@H]2CN(CC(C)C)C[C@H]12.O=C(O)C(F)(F)F,Percent Effect,"30.3 µM, […]",-19.44%
Cc1nc(C)n(CC2CN(CC(=O)Nc3ccncc3)CCO2)n1 (configuration not stated),Percent Effect,"30 µM, 30.03 µM",-4.979%
Cc1nc(C)c(COc2ccc(S(=O)(=O)N(C)C)cc2)s1,Percent Effect,"30 µM, 30.03 µM",-44.61%
CCn1nc(C)c2nc(C(C)C)nc(NCC(=O)N3CCOCC3)c21,Percent Effect,"30.3 µM, […]",-23.63%
Cc1cccc(N2CCC3(CCCN(C(=O)c4cccnc4)C3)CC2)n1.O=C(O)C(F)(F)F.O=C(O)C(F)(F)F,Percent Effect,"30 µM, 30.03 µM",-24.82%
O=C(NCc1ccnc(C2CCCOC2)n1)c1cccs1 (configuration not stated),Percent Effect,"30.3 µM, […]",-2.313%
CC(C)n1ccnc1C1CCCN(c2ccnc3ccccc23)C1 (configuration not stated),Percent Effect,"30 µM, 30.03 µM",44.45%
Cn1nc(CN2CCCN(C3CCCC3)CC2)c2c(Cl)cccc21,Percent Effect,"30.3 µM, […]",100.6%
COCCN1C(=O)[C@H]2CC[C@@H]1CN(S(=O)(=O)c1ccc(C#N)cc1)C2,Percent Effect,"30.3 µM, […]",-35.87%
COc1ccc(C(C)NCCC(N)=O)cc1F (configuration not stated),Percent Effect,"30 µM, 30.03 µM",-19.58%
CN(C)C[C@@H]1C[C@@H]2CN(Cc3nccn3C)CC[C@@H]2N1CC1CC1,Percent Effect,"30.3 µM, […]",-12.03%
CC(=O)N1CCC(c2n[nH]cc2-c2ccnc(N)c2)C1 (configuration not stated),Percent Effect,"30.3 µM, […]",-2.575%
CC(C)CN1CCC(NC(=O)c2ccc(F)cc2I)CC1,Percent Effect,"30 µM, 30.03 µM",77.98%
O=C(O)C(F)(F)F.O=S(=O)(c1cccs1)N1CCCC2(COCCN(c3cccnc3)C2)C1 (configuration not stated),Percent Effect,"30.3 µM, […]",53.4%
C[C@@]1(O)CCN(Cc2cc[nH]n2)C[C@H]1Oc1cccc(F)c1,Percent Effect,"30.3 µM, […]",13.98%
Cc1nc(CN2CCCC(CCc3cccc(C(F)(F)F)c3)C2)co1 (configuration not stated),Percent Effect,"30.3 µM, […]",40.44%
Cc1cc(C)c(-c2nc(-c3c(C)ncc4c3CCNC4)no2)o1,Percent Effect,"30 µM, 30.03 µM",-0.4206%
Cc1ccoc1C(=O)N1C[C@H](OCc2cccnc2)[C@H]2OCCC[C@H]21.O=C(O)C(F)(F)F,Percent Effect,"30 µM, 30.03 µM",55.38%
COc1cc(C2Nc3cc(Cl)ccc3C3=NCCN32)ccc1O (configuration not stated),Percent Effect,"30.3 µM, […]",69.32%
CC1N(c2cnn(C)c2)C(=O)COC12CCN(c1ccccn1)CC2.O=C(O)C(F)(F)F (configuration not stated),Percent Effect,"30.3 µM, […]",-14.53%
O=C(c1nc(-c2ccc3cc[nH]c3c2)no1)N1CCCC1,Percent Effect,"30 µM, 30.03 µM",53.89%
COc1ccc(NC(=O)CCc2c(C)nc3cc(O)nn3c2C)cn1,Percent Effect,"30 µM, 30.03 µM",73.91%
CC(C)n1c(=O)nc2n1C(=O)N(c1ccccc1)C2,Percent Effect,"30 µM, 30.03 µM",14.82%
Cc1cc(C)n(CCCn2cncc2-c2ccc3c(c2)CC(C)N3C)n1.Cl (configuration not stated),Percent Effect,"30.3 µM, […]",83.42%
CCN1c2ccc(-c3cncn3CCCn3ccnc3C)cc2CC1C.Cl (configuration not stated),Percent Effect,"30.3 µM, […]",7.904%
CCn1c(CN2CCC(O)(c3ccc4c(c3)OCO4)CC2)cnc1SC.O=C(O)CC(O)(CC(=O)O)C(=O)O,Percent Effect,"30.3 µM, […]",-5.268%
CN(C)CCn1c2c(ccc1=O)CC(NC(=O)NC1CCCC1)CC2.O=C(O)C(F)(F)F (configuration not stated),Percent Effect,"30.3 µM, […]",-38.22%
COc1cc(C2Nc3cc(Cl)ccc3C3=NCCN32)cc(OC)c1OC (configuration not stated),Percent Effect,"30.3 µM, […]",19.53%
Cc1ccc(CN2CCc3onc(C(=O)N4CCCC4)c3C2)o1.O=C(O)C(F)(F)F,Percent Effect,"30.3 µM, […]",0.525%
CC1=CC[C@@H]2CN(C(=O)c3ccc(-c4cc[nH]n4)cc3)C[C@@H]2C1,Percent Effect,"30 µM, 30.03 µM",55.2%
CCC1(O)CCCN(c2nc(-c3ccccn3)nc3c2c(C)nn3C)C1 (configuration not stated),Percent Effect,"30 µM, 30.03 µM",51.81%
CCS(=O)(=O)c1ccccc1N1CCC(NC2CCCC2)CC1,Percent Effect,"30.3 µM, […]",22.61%
CCn1ncc2c1C(COCC1CC1)CN(C(=O)c1ccncn1)C2.O=C(O)C(F)(F)F (configuration not stated),Percent Effect,"30 µM, 30.03 µM",-0.6882%
O=C(c1cc2ccccc2[nH]1)N1CCC(Nc2cccnn2)CC1,Percent Effect,"30.3 µM, […]",-25.8%
CCC(C)N(Cc1ccsc1)C(=O)c1ccc2[nH]nnc2c1 (configuration not stated),Percent Effect,"30 µM, 30.03 µM",2.149%
Cc1noc(C)c1CN1C[C@@H]2COC[C@H](C(=O)N3CCOCC3)[C@@H]2C1.O=C(O)C(F)(F)F,Percent Effect,"30.3 µM, […]",-95.08%
CCCC(=O)N(CCCN1CCOCC1)c1nc2c(F)cccc2s1.Cl,Percent Effect,"30.3 µM, […]",24.42%
Cc1cccc(CNC2CCCc3c2cnn3Cc2ccccc2)c1.Cl (configuration not stated),Percent Effect,"30.3 µM, […]",96.36%
CN(C)C1COC2(CCN(Cc3nccs3)CC2)C1.O=C(O)C(F)(F)F.O=C(O)C(F)(F)F (configuration not stated),Percent Effect,"30.3 µM, […]",-5.42%
CCc1n[nH]c(C2CN(C(=O)c3cnc(C)cn3)CCO2)n1 (configuration not stated),Percent Effect,10 µM,-10.87%
Cc1noc(C)c1CN1CCN(CC2CC2)c2ncccc2C1.O=C(O)C(F)(F)F.O=C(O)C(F)(F)F,Percent Effect,"30 µM, 30.03 µM",-2.749%
